Measured values taken from the supplement of paper PMC7765376.
In all, about 1,500 compounds were measured (“Excess HSA synergy score (sum over dose matrix of excess over highest single agent)”: median about 43, lowest 2% from about -900 on). The list comes from a sample in which the lowest values are over-represented; it also holds similar structures and randomly drawn compounds.

Tested on: PEO-1
Assay: Excess HSA synergy score (sum over dose matrix of excess over highest single agent) (score (summed % response)); higher = less synergy / more antagonism (negative = synergy)
Details: 72 h, read-out: viability/apoptosis luminescence (CellTiter-Glo or Caspase3-Glo / not stated per table)
[1] = matrix design: 6x6, 5-fold dilutions (primary screen)
[2] = matrix design: 10x10, 9-step dilutions (confirmatory)

| Structure (SMILES) | Excess HSA synergy score [1] | Excess HSA synergy score [2] |
| --- | --- | --- |
| CCNC(=O)Nc1ccc2ncc(Nc3ccc(C)cc3)nc2n1 + CC[C@H](NC(=O)[C@H](C)NC)C(=O)N1C[C@@H](O)C[C@H]1Cc1c(-c2[nH]c3cc(F)ccc3c2C[C@@H]2C[C@H](O)CN2C(=O)[C@H](CC)NC(=O)[C@H](C)NC)[nH]c2cc(F)ccc12 [Birinapant] | 77.2 |  |
| CCOc1cc(C(=O)Nc2ccc(Cl)c(-c3nc4ccccc4[nH]3)c2)cc(OCC)c1OCC + CC[C@H](NC(=O)[C@H](C)NC)C(=O)N1C[C@@H](O)C[C@H]1Cc1c(-c2[nH]c3cc(F)ccc3c2C[C@@H]2C[C@H](O)CN2C(=O)[C@H](CC)NC(=O)[C@H](C)NC)[nH]c2cc(F)ccc12 [Birinapant] | 142 |  |
| COc1cc(C(=O)NC2CCN(C)CC2)ccc1Nc1ncc2c(n1)N(C1CCCC1)CCC(=O)N2C(C)C + CC[C@H](NC(=O)[C@H](C)NC)C(=O)N1C[C@@H](O)C[C@H]1Cc1c(-c2[nH]c3cc(F)ccc3c2C[C@@H]2C[C@H](O)CN2C(=O)[C@H](CC)NC(=O)[C@H](C)NC)[nH]c2cc(F)ccc12 [Birinapant] | 135 |  |
| C=C(C)[C@@H]1CC[C@]2(C)CC[C@]3(C)[C@H](CC[C@@H]4[C@@]5(C)CC[C@H](O)C(C)(C)[C@@H]5CC[C@]43C)[C@@H]12 [Lupeol] + CC[C@H](NC(=O)[C@H](C)NC)C(=O)N1C[C@@H](O)C[C@H]1Cc1c(-c2[nH]c3cc(F)ccc3c2C[C@@H]2C[C@H](O)CN2C(=O)[C@H](CC)NC(=O)[C@H](C)NC)[nH]c2cc(F)ccc12 [Birinapant] | -39.9 |  |
| Cc1ccc(NC(=O)c2cccc(C(C)(C)C#N)c2)cc1Nc1ccc2ncn(C)c(=O)c2c1 + CC[C@H](NC(=O)[C@H](C)NC)C(=O)N1C[C@@H](O)C[C@H]1Cc1c(-c2[nH]c3cc(F)ccc3c2C[C@@H]2C[C@H](O)CN2C(=O)[C@H](CC)NC(=O)[C@H](C)NC)[nH]c2cc(F)ccc12 [Birinapant] | 31.8 |  |
| CC(=O)C1=C(O)C=C2Oc3c(C(C)=O)c(O)c(C)c(O)c3C2(C)C1=O (single isomer, unassigned; (+)) [(+)-Usniacin] + CC[C@H](NC(=O)[C@H](C)NC)C(=O)N1C[C@@H](O)C[C@H]1Cc1c(-c2[nH]c3cc(F)ccc3c2C[C@@H]2C[C@H](O)CN2C(=O)[C@H](CC)NC(=O)[C@H](C)NC)[nH]c2cc(F)ccc12 [Birinapant] | -123 |  |
| O=C(O)c1ccccc1C(=O)Nc1ccc(-c2ccccc2)cc1 [Kartogenin] + CC[C@H](NC(=O)[C@H](C)NC)C(=O)N1C[C@@H](O)C[C@H]1Cc1c(-c2[nH]c3cc(F)ccc3c2C[C@@H]2C[C@H](O)CN2C(=O)[C@H](CC)NC(=O)[C@H](C)NC)[nH]c2cc(F)ccc12 [Birinapant] | 460 |  |
| Cc1nc(Nc2n[nH]c3c2CN(C(=O)N[C@H](CN(C)C)c2ccccc2)C3(C)C)c2sccc2n1 + CC[C@H](NC(=O)[C@H](C)NC)C(=O)N1C[C@@H](O)C[C@H]1Cc1c(-c2[nH]c3cc(F)ccc3c2C[C@@H]2C[C@H](O)CN2C(=O)[C@H](CC)NC(=O)[C@H](C)NC)[nH]c2cc(F)ccc12 [Birinapant] | -399 | -1930 |
| CCNC(=O)Nc1ccc(-c2nc3c(c(N4CCOC[C@@H]4C)n2)CCN(C2COC2)C3)cc1 + CC[C@H](NC(=O)[C@H](C)NC)C(=O)N1C[C@@H](O)C[C@H]1Cc1c(-c2[nH]c3cc(F)ccc3c2C[C@@H]2C[C@H](O)CN2C(=O)[C@H](CC)NC(=O)[C@H](C)NC)[nH]c2cc(F)ccc12 [Birinapant] | -44.2 |  |
| CC1(C)OC2=C(C(=O)c3ccccc3C2=O)[C@H](NCc2ccccc2)[C@@H]1O + CC[C@H](NC(=O)[C@H](C)NC)C(=O)N1C[C@@H](O)C[C@H]1Cc1c(-c2[nH]c3cc(F)ccc3c2C[C@@H]2C[C@H](O)CN2C(=O)[C@H](CC)NC(=O)[C@H](C)NC)[nH]c2cc(F)ccc12 [Birinapant] | 60.3 |  |
| Cc1noc(-c2ccc(CSCCC(=O)O)cc2)c1NC(=O)OC(C)c1ccccc1Cl (configuration not stated) + CC[C@H](NC(=O)[C@H](C)NC)C(=O)N1C[C@@H](O)C[C@H]1Cc1c(-c2[nH]c3cc(F)ccc3c2C[C@@H]2C[C@H](O)CN2C(=O)[C@H](CC)NC(=O)[C@H](C)NC)[nH]c2cc(F)ccc12 [Birinapant] | 351 |  |
| O=C(CCN1CCN(C(=O)OCc2cc(Cl)cc(Cl)c2)CC1)c1ccc2[nH]c(=O)oc2c1 + CC[C@H](NC(=O)[C@H](C)NC)C(=O)N1C[C@@H](O)C[C@H]1Cc1c(-c2[nH]c3cc(F)ccc3c2C[C@@H]2C[C@H](O)CN2C(=O)[C@H](CC)NC(=O)[C@H](C)NC)[nH]c2cc(F)ccc12 [Birinapant] | -22.5 |  |
| C[C@@H]1CN(Cc2ccc(F)cc2)[C@@H](C)CN1C(=O)c1cc2c(C(=O)C(=O)N(C)C)cn(C)c2cc1Cl [Talmapimod] + CC[C@H](NC(=O)[C@H](C)NC)C(=O)N1C[C@@H](O)C[C@H]1Cc1c(-c2[nH]c3cc(F)ccc3c2C[C@@H]2C[C@H](O)CN2C(=O)[C@H](CC)NC(=O)[C@H](C)NC)[nH]c2cc(F)ccc12 [Birinapant] | 190 |  |
| O=C(NNC(=O)c1ccc(CNS(=O)(=O)c2ccc(F)c(Cl)c2)cc1)c1ccccc1 + CC[C@H](NC(=O)[C@H](C)NC)C(=O)N1C[C@@H](O)C[C@H]1Cc1c(-c2[nH]c3cc(F)ccc3c2C[C@@H]2C[C@H](O)CN2C(=O)[C@H](CC)NC(=O)[C@H](C)NC)[nH]c2cc(F)ccc12 [Birinapant] | 144 |  |
| C[C@@H](Oc1cc(-c2cnn(C3CCNCC3)c2)cnc1N)c1c(Cl)ccc(F)c1Cl [Crizotinib] + CC[C@H](NC(=O)[C@H](C)NC)C(=O)N1C[C@@H](O)C[C@H]1Cc1c(-c2[nH]c3cc(F)ccc3c2C[C@@H]2C[C@H](O)CN2C(=O)[C@H](CC)NC(=O)[C@H](C)NC)[nH]c2cc(F)ccc12 [Birinapant] | -219 |  |
| CC(C)(C)c1cc(C(C)(C)C)c(NC(=O)c2c[nH]c3ccccc3c2=O)cc1O [Ivacaftor] + CC[C@H](NC(=O)[C@H](C)NC)C(=O)N1C[C@@H](O)C[C@H]1Cc1c(-c2[nH]c3cc(F)ccc3c2C[C@@H]2C[C@H](O)CN2C(=O)[C@H](CC)NC(=O)[C@H](C)NC)[nH]c2cc(F)ccc12 [Birinapant] | 116 |  |
| CO[C@H]1C(=O)[C@]2(C)[C@@H](OC)C[C@H]3OC[C@@]3(OC(C)=O)[C@H]2[C@H](OC(=O)c2ccccc2)[C@]2(O)C[C@H](OC(=O)[C@H](O)[C@@H](NC(=O)OC(C)(C)C)c3ccccc3)C(C)=C1C2(C)C [Cabazitaxel] + CC[C@H](NC(=O)[C@H](C)NC)C(=O)N1C[C@@H](O)C[C@H]1Cc1c(-c2[nH]c3cc(F)ccc3c2C[C@@H]2C[C@H](O)CN2C(=O)[C@H](CC)NC(=O)[C@H](C)NC)[nH]c2cc(F)ccc12 [Birinapant] | -61.8 |  |
| O=C1NC(=O)[C@@H](c2cn3c4c(cccc24)CCC3)[C@@H]1c1c[nH]c2ccccc12 [Tivantinib] + CC[C@H](NC(=O)[C@H](C)NC)C(=O)N1C[C@@H](O)C[C@H]1Cc1c(-c2[nH]c3cc(F)ccc3c2C[C@@H]2C[C@H](O)CN2C(=O)[C@H](CC)NC(=O)[C@H](C)NC)[nH]c2cc(F)ccc12 [Birinapant] | -96.6 |  |
| CN1CCN(c2nc(C3=C(c4c[nH]c5ccccc45)C(=O)NC3=O)c3ccccc3n2)CC1 [Sotrastaurin] + CC[C@H](NC(=O)[C@H](C)NC)C(=O)N1C[C@@H](O)C[C@H]1Cc1c(-c2[nH]c3cc(F)ccc3c2C[C@@H]2C[C@H](O)CN2C(=O)[C@H](CC)NC(=O)[C@H](C)NC)[nH]c2cc(F)ccc12 [Birinapant] | 84.5 |  |
| C=CC(=O)Nc1cc2c(Nc3ccc(F)c(Cl)c3)ncnc2cc1C#CC(C)(C)N1CCN(C)CC1 + CC[C@H](NC(=O)[C@H](C)NC)C(=O)N1C[C@@H](O)C[C@H]1Cc1c(-c2[nH]c3cc(F)ccc3c2C[C@@H]2C[C@H](O)CN2C(=O)[C@H](CC)NC(=O)[C@H](C)NC)[nH]c2cc(F)ccc12 [Birinapant] | 44.3 |  |
| COC(=O)Nc1ccc(-c2nc(N3CCOCC3)c3cnn(C4CCN(C(=O)OC)CC4)c3n2)cc1 + CC[C@H](NC(=O)[C@H](C)NC)C(=O)N1C[C@@H](O)C[C@H]1Cc1c(-c2[nH]c3cc(F)ccc3c2C[C@@H]2C[C@H](O)CN2C(=O)[C@H](CC)NC(=O)[C@H](C)NC)[nH]c2cc(F)ccc12 [Birinapant] | -64.3 |  |
| CCOC(=O)N1CCN(/[N+]([O-])=N/Oc2ccc([N+](=O)[O-])cc2C#N)CC1 + CC[C@H](NC(=O)[C@H](C)NC)C(=O)N1C[C@@H](O)C[C@H]1Cc1c(-c2[nH]c3cc(F)ccc3c2C[C@@H]2C[C@H](O)CN2C(=O)[C@H](CC)NC(=O)[C@H](C)NC)[nH]c2cc(F)ccc12 [Birinapant] | 10.9 |  |
| CC[C@@H]1C(=O)N(C)c2cnc(Nc3ccc(C(=O)NC4CCN(C)CC4)cc3OC)nc2N1C1CCCC1 + CC[C@H](NC(=O)[C@H](C)NC)C(=O)N1C[C@@H](O)C[C@H]1Cc1c(-c2[nH]c3cc(F)ccc3c2C[C@@H]2C[C@H](O)CN2C(=O)[C@H](CC)NC(=O)[C@H](C)NC)[nH]c2cc(F)ccc12 [Birinapant] | -84.2 |  |
| CC[C@@H]1C(=O)N(C)c2cnc(Nc3ccc(C(=O)N[C@H]4CC[C@H](N5CCN(CC6CC6)CC5)CC4)cc3OC)nc2N1C(C)C [Volasertib] + CC[C@H](NC(=O)[C@H](C)NC)C(=O)N1C[C@@H](O)C[C@H]1Cc1c(-c2[nH]c3cc(F)ccc3c2C[C@@H]2C[C@H](O)CN2C(=O)[C@H](CC)NC(=O)[C@H](C)NC)[nH]c2cc(F)ccc12 [Birinapant] | 22.4 | -1030 |
| Cc1cnc(-c2cc(N3CCN(C(=O)CCS(C)(=O)=O)CC3)ncc2Cl)c(C)c1 + CC[C@H](NC(=O)[C@H](C)NC)C(=O)N1C[C@@H](O)C[C@H]1Cc1c(-c2[nH]c3cc(F)ccc3c2C[C@@H]2C[C@H](O)CN2C(=O)[C@H](CC)NC(=O)[C@H](C)NC)[nH]c2cc(F)ccc12 [Birinapant] | 211 |  |
